Assay results published in PubChem BioAssay (EPA / NIEHS).
Several values for one entry are separate records, joined by “and”; a condition that tells them apart may be missing. Identical values can stand only once. Results filed as inconclusive are left out. The source holds several records for some structures; these can differ, active in one and inactive in another. Activity calls are given as the source filed them. Rule for the calls, unless noted: active = hit-call score of the fitted dose curve at least 0.9, where 1 is the maximum; inactive = score below 0.9.

Key:
[1] = CCTE_Deisenroth_AIME_384WELL_CTox_Active: Cytotoxicity Assessment (CTOX) in CCTE's 384-well Estrogen Receptor Transactivation Assay with AIME metabolic competence (metabolism positive), Deisenroth Lab (AID 2284037; active = hit-call score of the fitted dose curve at least 0.9, where 1 is the maximum;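 note: chemicals first conditioned 2 h by alginate-bound induced rat liver S9 before cells; activity means signal loss indicating cell death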)
How it was run: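 Chemicals pre-incubated 2 hours with alginate-immobilised phenobarbital/beta-naphthoflavone-induced male Sprague Dawley rat liver S9, then conditioned medium applied 24 hour to VM7Luc4E2 cells. Viability by fluorogenic protease substrate; 10-point series 0.002 - 200 uM.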

[2] = biological target: Estrogen receptor (Homo sapiens) (UniProt P03372); test: CCTE_Deisenroth_AIME_384WELL_LUC_Inactive: CCTE's 384-well Estrogen Receptor Transactivation Assay without AIME metabolic competence (ERTA luciferase; metabolism negative), Deisenroth Lab (AID 2284038; active = hit-call score of the fitted dose curve at least 0.9, where 1 is the maximum;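 note: VM7Luc4E2 breast cells given medium preincubated 2 h with S9-free microspheres; hits raise estrogen receptor luciferase signal so potencies reflect agonists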)
Sequence of Estrogen receptor (Homo sapiens) (P03372 whole entry, looked up): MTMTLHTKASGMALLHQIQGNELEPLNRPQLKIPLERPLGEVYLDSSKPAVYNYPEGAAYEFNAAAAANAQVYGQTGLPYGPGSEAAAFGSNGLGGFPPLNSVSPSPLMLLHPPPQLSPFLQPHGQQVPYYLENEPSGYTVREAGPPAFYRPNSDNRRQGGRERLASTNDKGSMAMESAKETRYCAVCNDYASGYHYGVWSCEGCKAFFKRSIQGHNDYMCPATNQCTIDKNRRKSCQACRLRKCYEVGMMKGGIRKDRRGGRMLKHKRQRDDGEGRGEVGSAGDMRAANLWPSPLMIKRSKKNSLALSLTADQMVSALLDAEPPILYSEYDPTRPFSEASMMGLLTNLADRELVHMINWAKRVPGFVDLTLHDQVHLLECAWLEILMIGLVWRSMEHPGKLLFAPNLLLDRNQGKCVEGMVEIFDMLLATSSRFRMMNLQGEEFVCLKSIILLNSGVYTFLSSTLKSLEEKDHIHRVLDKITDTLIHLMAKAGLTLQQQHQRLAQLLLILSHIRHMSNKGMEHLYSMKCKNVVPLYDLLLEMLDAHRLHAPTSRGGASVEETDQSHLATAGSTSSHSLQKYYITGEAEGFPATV
How it was run: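 Metabolism-negative mode: chemicals (10-point, 0.002–200 uM) held 2 h with alginate-water microspheres, then conditioned medium applied to VM7Luc4E2 cells for 24 h. Luciferase induction referenced to 17beta-estradiol.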

[3] = CCTE_Deisenroth_AIME_384WELL_CTox_Inactive: Cytotoxicity Assessment (CTOX) in CCTE's 384-well Estrogen Receptor Transactivation Assay without AIME metabolic competence (metabolism negative), Deisenroth Lab (AID 2284039; active = hit-call score of the fitted dose curve at least 0.9, where 1 is the maximum;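 note: cell viability via live-cell protease substrate cleaved to fluorescent probe; cells exposed 24 h to medium preincubated 2 h with alginate-water beads without S9; loss of fluorescence signal means loss of viability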)
How it was run: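 Fluorescence from a live-cell protease substrate, read after 24 h in VM7Luc4E2 cells, indicated viability. Test medium came from a 2 h AIME step without hepatic S9 (alginate-water microspheres); concentrations spanned 0.002 - 200 uM, single technical replicate per run.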

[4] = CCTE_Shafer_MEA_dev_active_electrodes_number: CCTE's Neural Network Formation Assay for Number of Active Electrodes, Shafer Lab (AID 2284040; active = hit-call score of the fitted dose curve at least 0.9, where 1 is the maximum;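 for AC50: potency for loss of active electrodes versus DMSO so lower counts are hits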)
How it was run: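 Primary rat cortical neurons on 16-electrode MEA wells, exposed from day 0 through day 12 with compound renewed at DIV 5 and 9 feeds. Active electrodes (mean firing ≥5 spikes/min) counted at DIV 5, 7, 9, 12; trapezoidal AUC across days, loss-of-signal versus DMSO.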

[5] = biological target: Estrogen receptor (Homo sapiens) (UniProt P03372); test: CCTE_Deisenroth_AIME_384WELL_LUC_Shift: CCTE's 384-well Estrogen Receptor Transactivation Assay with AIME metabolic competence data shift (ERTA luciferase; difference in metabolism positive and negative), Deisenroth Lab (AID 2284041);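 note: shift is response with S9 minus without S9 so positive means metabolism raised ER signal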
How it was run: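 Chemicals (0.002–200 uM, 10 points) pre-incubated 2 h with alginate-encapsulated induced male Sprague Dawley rat liver S9 or S9-free, then medium applied 24 h to VM7Luc4E2 cells; luciferase. Endpoint is per-concentration difference, S9-positive minus negative.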

[6] = CCTE_Shafer_MEA_dev_burst_rate: CCTE's Neural Network Formation Assay for Burst Rate, Shafer Lab (AID 2284042);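 for AC50: potency for loss of burst rate below DMSO control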
How it was run: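 Developmental network assay measuring how 12-day exposure of rat cortical neuron cultures alters bursting on extracellular MEA recordings. Values are AUC of well-mean burst rate across four recording days, relative to DMSO vehicle.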

[7] = CCTE_Shafer_MEA_dev_bursting_electrodes_number: CCTE's Neural Network Formation Assay for Number of Bursting Electrodes, Shafer Lab (AID 2284043; active = hit-call score of the fitted dose curve at least 0.9, where 1 is the maximum;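 for AC50: potency is for loss of bursting electrodes relative to DMSO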)
How it was run: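 Primary rat cortical neurons plated on 16-electrode MEA wells, exposed from day 0 with compound renewed at DIV 5 and 9. Electrodes bursting ≥1 burst per 2 min counted on days 5, 7, 9 and 12; trapezoidal AUC across days, fitted for loss versus DMSO.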

[8] = CCTE_Shafer_MEA_dev_per_burst_interspike_interval: CCTE's Neural Network Formation Assay for Burst Interspike Interval, Shafer Lab (AID 2284044);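 note: mean spike spacing inside bursts as AUC over recordings on days 5 7 9 12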;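 for AC50: potency for a decrease of within-burst interspike interval below DMSO level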
How it was run: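 Mean interspike interval within single-electrode bursts, averaged over bursting electrodes, from rat cortical cultures on MEA plates recorded on days 5, 7, 9 and 12. Continuous compound exposure from plating; trapezoidal AUC fitted downward relative to DMSO.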

[9] = CCTE_Shafer_MEA_dev_burst_duration_mean: CCTE's Neural Network Formation Assay for Mean Burst Duration, Shafer Lab (AID 2284045);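 for AC50: curve fitted for loss meaning shorter burst duration than DMSO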
How it was run: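 Primary rat cortical neurons on 48-well 16-electrode MEA plates, exposed from day 0 with renewal at DIV 5 and 9; spontaneous activity recorded on days 5, 7, 9, 12. Well-mean burst duration across bursting electrodes, collapsed as trapezoidal AUC; DMSO baseline.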

[10] = CCTE_Shafer_MEA_dev_interburst_interval_mean: CCTE's Neural Network Formation Assay for Mean Interburst Interval, Shafer Lab (AID 2284046);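 note: well-mean interburst interval of bursting electrodes as AUC over four recording days; curve fitted for decrease in interburst interval relative to DMSO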
How it was run: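 Network formation assay in primary rat cortical cultures, exposed from DIV 0 to 12. Mean interburst interval per well, integrated as AUC over four recordings.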

[11] = CCTE_Shafer_MEA_dev_inter_network_spike_interval_mean: CCTE's Neural Network Formation Assay for Mean Inter-network Spike Interval, Shafer Lab (AID 2284047);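 for AC50: potency for a decrease in mean inter-network spike interval below DMSO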
How it was run: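 Compound was given at plating to primary rat cortical neurons and renewed with full medium changes on DIV 5 and 9. Extracellular activity was recorded on days 5, 7, 9, 12; AUC values were fitted for loss relative to DMSO control.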

[12] = CCTE_Shafer_MEA_dev_network_spike_number: CCTE's Neural Network Formation Assay for Number of Network Spikes, Shafer Lab (AID 2284048);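 for AC50: fit as a loss of signal meaning fewer network spikes than DMSO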
How it was run: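 Primary rat cortical neurons on PEI/laminin 48-well MEA plates, dosed from plating day 0 for 12 days, renewed at DIV 5 and 9. Network spike counts recorded DIV 5, 7, 9, 12, collapsed as trapezoidal AUC; DMSO baseline.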

[13] = CCTE_Shafer_MEA_dev_per_network_spike_spike_number_mean: CCTE's Neural Network Formation Assay for Mean Number of Spikes in a Network Spike, Shafer Lab (AID 2284053);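 for AC50: fitted as decrease in spikes per network spike relative to DMSO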
How it was run: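 First, rat cortical cells (1.5 x 10^5/well) were seeded onto MEA wells; second, dosing began at plating and was refreshed on DIV 5 and 9; finally, network-spike spike counts across DIV 5–12 were summarized as AUC.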

[14] = CCTE_Shafer_MEA_dev_per_network_spike_spike_percent: CCTE's Neural Network Formation Assay for Percent of Spikes in a Network Spike, Shafer Lab (AID 2284054)
How it was run: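 Rat primary cortical neurons were grown on 48-well MEA plates (16 electrodes/well), exposed from plating day 0 through day 12, with treatment renewed on DIV 5 and 9. Percent of spikes within 0.05 s network-spike peaks was measured, summarised as AUC across days 5, 7, 9, 12.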

[15] = CCTE_Shafer_MEA_acute_AB: CCTE's Alamar Blue Assay for Cytotoxicity in the Neural Acute Assay, Shafer Lab (AID 2284069; active = hit-call score of the fitted dose curve at least 0.9, where 1 is the maximum;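 note: active compounds lower the viability signal compared with DMSO wells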)
How it was run: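 Cytotoxicity endpoint for acute MEA exposures of primary rat cortical neurons on day 13 or 15. Resazurin reduction is read fluorescently at 544/590 nm, with DMSO as the negative-control baseline.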

[16] = tested on: DIO2 (gene 1734); test: CCTE_GLTED_hDIO2: CCTE's human Deiodinase 2 (DIO2) Inhibition Assay, Great Lakes Toxicology and Ecology Division (GLTED) Lab (AID 2284050; active = hit-call score of the fitted dose curve at least 0.9, where 1 is the maximum)
How it was run: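 hDIO2 enzyme + test chem, 3 h → free iodide from substrate; step 2: Sandell-Kolthoff (Ce IV reduction by As, iodide-catalysed), spectrophotometric read. Triplicate plates; DMSO = baseline.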

[17] = tested on: DIO3 (gene 1735); test: CCTE_GLTED_hDIO3: CCTE's human Deiodinase 3 (DIO3) Inhibition Assay, Great Lakes Toxicology and Ecology Division (GLTED) Lab (AID 2284055; active = hit-call score of the fitted dose curve at least 0.9, where 1 is the maximum;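 note: potency is for inhibition seen as loss of released iodide signal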)
How it was run: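 Absorbance from the Sandell-Kolthoff reaction reports iodide released by human DIO3 during a 3-hour incubation with chemical. Inhibition scored as signal loss against DMSO controls.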

[18] = CCTE_Shafer_MEA_dev_LDH: CCTE's Lactate Dehydrogenase Assay for Cytotoxicity in the Neural Network Formation Assay, Shafer Lab (AID 2284068; active = hit-call score of the fitted dose curve at least 0.9, where 1 is the maximum;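 note: exposure for twelve days from plating with re-dosing on DIV 5 and 9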)
How it was run: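 Developing rat cortical networks on MEA plates are exposed to compound for 12 days from plating. LDH activity is measured spectrophotometrically, with DMSO as baseline.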

Measured: AC50

CS(=O)(=O)c1cc(C(F)(F)F)ccc1C(=O)c1cnoc1C1CC1
inactive: [1] | [2] | [3] | [4] | [5] | [6] | [7] | [8] | [9] | [10] | [11] | [12] | [13] | [14]

COc1cc(OC)nc(NC(=O)NS(=O)(=O)c2ncccc2OCC(F)(F)F)n1
inactive: [1] | [2] | [3] | [5]

CN=C=S
inactive: [1] | [2] | [3] | [5]

CC(C)N1C(=O)N(c2ccccc2)CSC1=NC(C)(C)C
inactive: [1] | [2] | [3] | [5] | [15]

COCC(C)N(C(=O)CCl)c1c(C)csc1C (stereo not given)
inactive: [1] | [2] | [3] | [5]

N#Cc1c(Cl)cccc1Cl
inactive: [1] | [2] | [3] | [5]

COCc1cnc(C2=NC(C)(C(C)C)C(=O)N2)c(C(=O)O)c1 (stereo not given)
inactive: [1] | [2] | [3] | [5]

CO/N=C(/C1=NOCCO1)c1ccccc1Oc1ncnc(Oc2ccccc2Cl)c1F
inactive: [5] | [11] | [16] | [15]
active: [1] 32.8 µM | [3] 15.3 µM | [4] 1.2 µM and 1.05 µM | [6] 789 nM and 637 nM | [7] 968 nM and 1.02 µM | [8] 2.28 µM and 518 nM | [9] 1.23 µM and 858 nM | [10] 2.3 µM and 1.29 µM | [11] 0.52 µM | [12] 527 nM and 449 nM | [13] 854 nM and 756 nM | [14] 1.52 µM and 801 nM | [17] 15.9 µM | [18] 643 nM and 858 nM

CCOc1nc(F)cc2nc(S(=O)(=O)Nc3c(Cl)cccc3Cl)nn12
inactive: [1] | [2] | [5] | [15]
active: [3] 146 µM

CCCCC(O)(Cn1cncn1)c1ccc(Cl)cc1Cl (stereo not given)
active: [1] 162 µM | [3] 100 µM
inactive: [5]

CC(C)Oc1cccc(NC(=O)c2ccccc2C(F)(F)F)c1
inactive: [1] | [3] | [5]

Nc1c(Cl)c(Cl)nc(C(=O)O)c1Cl
inactive: [1] | [3]
active: [2] 14.3 µM | [5] 5.4 µM

CC(C)Nc1nc(Cl)nc(NC(C)C)n1
inactive: [2] | [5]

O=C(Nc1ccccc1-c1ccc(Cl)cc1)c1cccnc1Cl
inactive: [2] | [4] | [5] | [6] | [7] | [8] | [9] | [10] | [11] | [12] | [13] | [14] | [18]
active: [4] 9.92 µM | [6] 4.18 µM and 3.1 nM | [7] 7.09 µM | [8] 5.35 µM | [10] 2.59 µM | [11] 0.01 µM | [13] 1.13 µM | [18] 50 µM

CNC(=O)Oc1cccc2ccccc12
active: [4] 15 µM | [6] 4.84 µM | [7] 15 µM | [12] 1000 nM | [13] 20.1 µM | [14] 15 µM and 5.05 µM | [18] 15 µM and 25.1 µM
inactive: [6] | [8] | [9] | [10] | [11] | [12] | [13] | [15]

OC(c1ccc(Cl)cc1)(c1ccc(Cl)cc1)C(Cl)(Cl)Cl
inactive: [15]
active: [16] 76.4 µM | [17] 15.8 µM

COP(=O)(OC)O/C(C)=C/C(=O)N(C)C
inactive: [4] | [6] | [8] | [9] | [10] | [11] | [12] | [13] | [14] | [18]

CS(=O)(=O)c1ccc(C(=O)C2C(=O)CCCC2=O)c([N+](=O)[O-])c1
inactive: [4] | [6] | [7] | [8] | [9] | [10] | [11] | [12] | [13] | [14] | [18]
active: [16] 24.8 µM | [17] 46.3 µM

O=C1C2CC=CCC2C(=O)N1SC(Cl)(Cl)Cl (stereo not given)
active: [4] 9.85 µM | [7] 9.85 µM and 1.97 µM | [8] 16.2 µM | [10] 9.95 µM | [13] 9.85 µM | [14] 15.6 µM | [18] 15.9 µM and 13.8 µM
inactive: [4] | [6] | [8] | [9] | [10] | [11] | [12] | [13] | [14]

CCCN(CC)CC1COC2(CCC(C(C)(C)C)CC2)O1 (stereo not given)
active: [4] 0.246 µM | [6] 0.136 µM | [7] 0.223 µM | [8] 0.234 µM | [9] 157 nM | [10] 0.325 µM | [11] 0.257 µM | [12] 93.3 nM | [13] 0.272 µM | [14] 0.266 µM | [18] 0.168 µM

Cc1nc(N(C)C)nc(OC(=O)N(C)C)c1C
active: [16] 44.6 µM | [17] 10 µM
